Out of some 220,000 compounds screened, about 2,000 (0.91%) were called active. Another 2% or so got no clear call; they are omitted. Cut-off read from the data, not from the text of the source: inconclusive = inhibition above about 80% without an active follow-up result; inactive = below that; test concentration not stated here. The list is a sample of the results. Potency and affinity values are given separately.
Assay: M. tuberculosis H37Rv growth inhibitors, H37Rv strain (AID 1626);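 note: bacteria incubated seven days before Alamar blue readout; 0% = bacteria only wells and 100% = bacteria with antibiotic wells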
Conditions: active compounds read high, concentration not given here

Structure (SMILES) | inhibition
Cc1cc(=O)[nH]c(SCC(=O)Nc2ccccc2C)n1 | -0.5% (inactive)
COc1ccccc1NS(=O)(=O)c1cccc(C(=O)N/N=C(\C)c2ccc(-n3ccnc3)cc2)c1 | -7.54% (inactive)
C/C(O)=C(/C#N)c1nc2ccccc2[nH]1 | 10.1% (inactive)
c1ccc2c(N3CCOCC3)nc(N3CCOCC3)nc2c1 | -0.04% (inactive)
c1ccc2c(NCC3CCCO3)nc(N3CCOCC3)nc2c1 (configuration not stated) | -4.2% (inactive)
CCCCNS(=O)(=O)c1ccc2nc(-c3cccnc3)cc(C(=O)NCCCN(CC)CC)c2c1 | -1.2% (inactive)
O=C(Nc1ccc2c(c1)OCCO2)c1cccc(S(=O)(=O)N2CCOCC2)c1 | 2.68% (inactive)
Cc1ccc(CNC(=O)C2CCCN(Cc3cnn(-c4ccccc4)c3-n3cccc3)C2)cc1 (configuration not stated) | 3.25% (inactive)
COc1ccc(CNc2ncnc3cc(Cl)ccc23)cc1OC | 3.34% (inactive)
COc1cccc(CNc2ncnc3cc(Cl)ccc23)c1 | 2.79% (inactive)
COc1ccc(C(=O)C(CCC(CNC(C)(C)C)C(=O)c2ccc(OC)cc2)CNC(C)(C)C)cc1 (configuration not stated) | 3.24% (inactive)
O=C(OCC#CCSc1nc2ccccc2s1)c1ccco1 | 74.1% (inactive)
O=C(CSc1nc2ccccc2o1)N1CCN(C(=O)c2ccco2)CC1 | 8.7% (inactive)
O=C(CSc1nc2ccccc2o1)c1cc2ccccc2oc1=O | 1.02% (inactive)
N#CCSc1nc2ccccc2o1 | -5.91% (inactive)
Cc1ccc2c(c1)c1c3n2CCCNC3CCC1 (configuration not stated) | 3.76% (inactive)
c1ccc2c(c1)c1c3n2CCNC3CCC1 (configuration not stated) | 3.79% (inactive)
CCOC(=O)C(=O)Nc1nc(-c2ccccc2)c(-c2ccccc2)o1 | -0.88% (inactive)
COc1cccc(C(=O)Nc2ccccc2)c1 | -3.26% (inactive)
COc1cc(OC)cc(C(=O)Nc2ccc(-c3nc4ccccc4o3)c(O)c2)c1 | 66.5% (inactive)
COc1cccc(C(=O)Nc2c(F)c(F)c(F)c(F)c2F)c1 | 0.52% (inactive)
CC(=O)Nc1nc(-c2ccccc2)c(-c2ccccc2)o1 | 56.4% (inactive)
COc1cc(OC)cc(C(=O)Nc2ccc(-c3nc4ccccc4o3)cc2)c1 | 16% (inactive)
CCCCCCN1C=C/C(=C\C=C(C#N)C#N)c2ccccc21 | 34.9% (inactive)
COc1ccccc1NC(=S)N(CCCN(C)C)Cc1cc2cc3c(cc2[nH]c1=O)OCO3 | -2.36% (inactive)
CCOC(=O)CN1CC23C=CC(O2)C(C(=O)Nc2ccc(F)c(C)c2)C3C1=O (configuration not stated) | -11.9% (inactive)
CCCCNC(=O)COC(=O)c1ccc(C)c(NC(=O)c2ccco2)c1 | -7% (inactive)

Reference: PubChem BioAssay AID1626 (SRMLSC, 2009)
